T cruzi growth-1 – T. cruzi intracellular proliferation inhibitors, primary screen, cell-based, beta-gal Tulahuen parasites, NIH3T3 host, luminescence. T. cruzi beta-gal in NIH3T3, GalScreen luminescence, 90 h. 77,000 compounds, 5.9% hits. inhibition, % at 8.34 µM;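 active = mean inhibition above about 93%, with at least 55% of replicates each passing it, limit read from the data, passing the limit was not always enough; inconclusive = only one of those two conditions holds; inactive = neither condition holds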
Pf Dd2 growth – P. falciparum Dd2 growth inhibitors, primary screen, SYBR Green fluorescence, single dose replicates | 72 h; stronger effect = lower value | activity change, % at 10 µM | 94,000 compounds, 2.3% hits | AID 1159554, 2015; in the data active = activity change below about -80%; inconclusive = no clear call, values can overlap the other calls
C diff growth – C. difficile growth inhibitors, primary screen, HTS; Clostridium difficile clinical isolate growth, OD600, 24 h; stronger effect = lower value; growth activity, negative = inhibition, % at 16 µg/mL (by protocol); 86,000 compounds, 0.25% hits;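 active = mean growth activity at or below -80% and every replicate also at or below -80%; inconclusive = mean at or below -80% but some replicate above -80%; inactive = mean growth activity above -80%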
T cruzi growth-2 – T. cruzi intracellular proliferation inhibitors, confirmation, cell-based, NIH3T3 host, beta-gal parasite, luminescence, cherry-pick. T. cruzi beta-gal in NIH3T3, GalScreen luminescence, 90 h. 5,600 compounds, 72% hits. inhibition, % at 8.35 µM. shares compounds with T cruzi growth-1;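 active = mean replicate inhibition above about 95% and at least 55% of replicates individually reaching it, limit read from the data; inconclusive = only one of the two criteria is met; inactive = neither criterion is met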
T cruzi growth-3 – inhibitors of intracellular T. cruzi replication, confirmation, NIH3T3 host cells, beta-gal parasites, cherry-pick, set 2; shares compounds with T cruzi growth-1; T. cruzi beta-gal in NIH3T3, GalScreen luminescence, 90 h; inhibition, % at 2.09 µM; 5,600 compounds, 21% hits;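 active = mean inhibition above about 95%, with at least 55% of replicates also reaching it, limit read from the data; inconclusive = meets just one of the two conditions; inactive = meets neither condition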
3T3 cytotox – cytotoxicity in mouse NIH/3T3 fibroblasts, confirmation, cytotoxicity control for T. cruzi proliferation inhibitor project, cell-based, cherry-pick, single point; shares compounds with T cruzi growth-1; NIH/3T3 viability, CellTiter-Glo ATP luminescence, 90 h; cytotoxicity (signal decrease), % at 8.35 µM; 5,600 compounds, 14% hits;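 active = mean signal decrease across replicates above about 35% based on untreated-well scatter, with enough replicates individually passing, limit read from the data; inconclusive = no rule stated though some were filed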
NIH3T3 tox 2 – NIH/3T3 fibroblast cytotoxicity, confirmation, cytotoxicity control, cell-based, cherry-pick, single point, set 2; shares compounds with T cruzi growth-1; NIH/3T3 viability, CellTiter-Glo ATP luminescence, 90 h; inhibition, % at 24.9 µM; 5,600 compounds, 56% hits; AID 651744, 2012;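 active = mean loss of cell viability signal at or above a set limit, and enough replicates individually reaching it; inconclusive = meets only the mean limit or only the replicate share; inactive = meets neither condition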
Numbers stand for hits; i = inactive; ? = inconclusive; nt = no result given; ! = not confirmed by another sample. Most compounds without a hit are left out; they make up all but 6.7% or so of the library.

SMILES	T cruzi growth-1	Pf Dd2 growth	C diff growth	T cruzi growth-2	T cruzi growth-3	3T3 cytotox	NIH3T3 tox 2
COc1ccccc1NC(=O)N1C[C@H]2[C@@H](c3ccccc31)[C@@H](CO)N2C(=O)C1CC1	i	i	i	nt	nt	nt	nt
Cc1ccc(S(=O)(=O)Nc2ccc3c(c2)C(=O)N([C@@H](C)CO)C[C@H](C)[C@H](CN(C)Cc2ccccc2)OCCCC[C@H](C)O3)cc1	i	i	i	nt	nt	nt	nt
COc1cccc(S(=O)(=O)Nc2ccc3c(c2)[C@H]2C[C@@H](CC(=O)NCC(F)(F)F)O[C@@H](CO)[C@H]2O3)c1	i	i	i	nt	nt	nt	nt
CC(C)C#Cc1ccc2c(c1)O[C@@H](CN(C)CC1CC1)[C@@H](C)CN([C@@H](C)CO)S2(=O)=O	i	i	nt	nt	nt	nt	nt
Cc1cccc(-c2ccc([C@@H]3[C@H]4CN(C(=O)Cc5ccccn5)CC(=O)N4[C@H]3CO)cc2)c1	nt	i	i	nt	nt	nt	nt
O=C(Nc1ccccc1F)N1CCCCN2[C@H](C1)[C@@H](c1ccc(C#Cc3cccnc3)cc1)[C@@H]2CO	104	i	i	106	i	i	65
Cc1cccc(S(=O)(=O)N2C[C@H](O)COC[C@@H]3O[C@@H](CC(=O)Nc4ccc(-c5ccccc5)cc4)CC[C@H]32)c1	111.3	i	i	96.8	?	59.7	78.4
COc1ccccc1-c1ccc(C2[C@@H]3CN(Cc4nccs4)C[C@H]2N3)cc1 (stereo partly drawn)	nt	i	i	nt	nt	nt	nt
CC(C)C#Cc1ccc2c(c1)O[C@@H](CN(C)C(=O)c1cccc(F)c1)[C@H](C)CN([C@@H](C)CO)S2(=O)=O	107	i	i	110	i	i	60
COc1ccc(CN2CC3(CCN(Cc4ccccn4)CC3)c3c(n(C)c4cc(OC)ccc34)[C@H]2CO)cc1	nt	i	nt	nt	nt	nt	nt
CCc1csc(N2[C@H](C#N)[C@@H](c3ccc(-c4cccc(F)c4)cc3)[C@@H]2CO)n1	98.3	i	i	111.1	i	i	96.0
C/C=C/c1ccc([C@@H]2[C@H](C#N)N(c3nc(CC)cs3)[C@H]2CO)cc1	104.0	i	i	105.1	i	i	27.4
COc1ccc(CN2CC3(CN(C(=O)Cc4ccncc4)C3)c3c([nH]c4cc(OC)ccc34)[C@@H]2CO)cc1	nt	i	i	nt	nt	nt	nt
CC(C)NC(=O)N(C)C[C@@H]1Oc2ccc(NC(=O)CCCCCC(=O)Nc3ccccc3N)cc2CC(=O)N([C@@H](C)CO)C[C@H]1C	i	i	i	nt	nt	nt	nt
CN(C)CC#Cc1ccc([C@H]2[C@H](CO)N3CCCCN(C(=O)Nc4ccc(F)cc4)C[C@@H]23)cc1	i	i	i	nt	nt	nt	nt
O=C1CNC[C@@H]2[C@@H](c3ccc(-c4ccccc4F)cc3)[C@H](CO)N12	nt	i	i	nt	nt	nt	nt
C[C@H]1CN([C@@H](C)CO)S(=O)(=O)c2ccc(C#CC3CCCC3)cc2O[C@@H]1CN(C)Cc1cccnc1	98	i	i	101	111	i	105
CCCC#Cc1cnc2c(c1)C(=O)N([C@@H](C)CO)C[C@H](C)[C@@H](CN(C)C(=O)NCCC)O2	i	i	i	nt	nt	nt	nt
CS(=O)(=O)Nc1ccc2c(c1)[C@@H]1C[C@@H](CC(=O)NCc3ccccc3)O[C@@H](CO)[C@@H]1O2	i	i	nt	nt	nt	nt	nt
O=S(=O)(NC[C@@H]1N[C@@H](CO)[C@@H]1c1ccccc1)c1ccccc1	i	i	i	nt	nt	nt	nt
C[C@@H]1CN([C@@H](C)CO)C(=O)c2cc(N(C)C)ccc2O[C@@H](C)CCCCO[C@@H]1CN(C)S(=O)(=O)c1cccs1	106!	i	i	i	i	i	i
Cc1noc(C)c1NC(=O)Nc1ccc2c(c1)C(=O)N([C@@H](C)CO)C[C@@H](C)[C@@H](CN(C)C(=O)Nc1ccc(C(F)(F)F)cc1)OCCCC[C@@H](C)O2	i	i	i	nt	nt	nt	nt
CCCNC(=O)Nc1ccc2c(c1)C(=O)N(C)C[C@H](OC)[C@@H](C)CN(Cc1cncnc1)[C@H](C)CO2	i	i	i	nt	nt	nt	nt
C[C@@H]1CCCCO[C@H](CN(C)S(=O)(=O)c2cccs2)[C@H](C)CN([C@H](C)CO)C(=O)c2cc(NS(=O)(=O)c3ccc(Cl)cc3)ccc2O1	99	-87	i	102	114	i	i
C[C@H]1CN([C@@H](C)CO)S(=O)(=O)c2ccc(C#CC3CC3)cc2O[C@@H]1CN(C)C(=O)Nc1cc(F)ccc1F	111.1	i	nt	107.9	i	39.4	36.3
SMILES	T cruzi growth-1	Pf Dd2 growth	C diff growth	T cruzi growth-2	T cruzi growth-3	3T3 cytotox	NIH3T3 tox 2
C[C@@H]1CCCCO[C@@H](CN(C)C(=O)CCC(F)(F)F)[C@H](C)CN([C@@H](C)CO)C(=O)c2cc(NS(=O)(=O)c3ccccc3)ccc2O1	i	i	i	nt	nt	nt	nt
COc1ccccc1NC(=O)N1C[C@H]2[C@@H](c3ccccc31)[C@@H](CO)N2C(=O)c1ccccc1	i	i	i	nt	nt	nt	nt
C[C@H]1CCCCO[C@@H](CN(C)C(=O)Cc2ccccc2)[C@@H](C)CN([C@@H](C)CO)C(=O)c2cc(NC(=O)c3ccncc3)ccc2O1	nt	i	i	nt	nt	nt	nt
C[C@H](CO)N1C[C@H](C)[C@H](CN(C)C(=O)Nc2ccc(C(F)(F)F)cc2)OCCCC[C@H](C)Oc2ccc(NS(=O)(=O)c3ccc(Cl)cc3)cc2C1=O	i	i	i	nt	nt	nt	nt
CCCNC(=O)N1[C@@H](C#N)[C@@H](c2ccc(C#Cc3ccc(F)cc3)cc2)[C@@H]1CO	103.2	i	i	107.2	102.8	i	?
Cc1ccc(S(=O)(=O)N(C)C[C@H]2OCCCC[C@H](C)Oc3ccc(NS(=O)(=O)c4ccccc4)cc3C(=O)N([C@@H](C)CO)C[C@@H]2C)cc1	122	i	i	105	i	i	i
CS(=O)(=O)N1CCCCN2[C@H](CO)[C@H](c3ccc(C4=CCCC4)cc3)[C@@H]2C1	i	i	i	nt	nt	nt	nt
COc1ccc(S(=O)(=O)Nc2ccc3c(c2)C(=O)N([C@H](C)CO)C[C@@H](C)[C@H](CN(C)Cc2ccc(C(=O)Nc4ccccc4N)cc2)O3)cc1	i	i	i	nt	nt	nt	nt
O=C(C1CCC1)N1CCCCN2[C@H](C1)[C@H](c1ccc(C#CC3CCCC3)cc1)[C@@H]2CO	103.3	i	i	108.0	i	i	104.0
CCCN1C[C@@H](C)[C@H](OC)CN(C)C(=O)c2cc(NC(=O)c3ccc4c(c3)OCO4)ccc2OC[C@H]1C	i	i	i	nt	nt	nt	nt
C[C@@H]1CN([C@H](C)CO)C(=O)c2cc(NC(=O)CCC(F)(F)F)ccc2O[C@@H](C)CCCCO[C@@H]1CN(C)S(=O)(=O)c1cn(C)cn1	i	i	i	nt	nt	nt	nt
Cc1noc(C)c1S(=O)(=O)Nc1ccc2c(c1)CC(=O)N([C@H](C)CO)C[C@@H](C)[C@@H](CN(C)Cc1ccc(Oc3ccccc3)cc1)O2	i	i	i	nt	nt	nt	nt
O=S(=O)(Cc1ccccc1)NCC[C@@H]1CC[C@@H](NS(=O)(=O)c2ccc(F)cc2)[C@H](CO)O1	i	i	i	nt	nt	nt	nt
